An excerpt weighted towards active compounds, which were near 4.6% of everything screened.
D1 antagonist: antagonists of human D1 dopamine receptor | HEK293 TREx D1 cells, calcium flux, dopamine EC80; active compounds read low | 3.2% of 360,000 active | P21728 | AID 504652 | activity change, negative = inhibition, % at 10 µM; in the data active means activity change below about -30%; further: on the % scale 0 is the no-effect control and ±100 the full control effect
Target sequence (P21728 whole entry, looked up): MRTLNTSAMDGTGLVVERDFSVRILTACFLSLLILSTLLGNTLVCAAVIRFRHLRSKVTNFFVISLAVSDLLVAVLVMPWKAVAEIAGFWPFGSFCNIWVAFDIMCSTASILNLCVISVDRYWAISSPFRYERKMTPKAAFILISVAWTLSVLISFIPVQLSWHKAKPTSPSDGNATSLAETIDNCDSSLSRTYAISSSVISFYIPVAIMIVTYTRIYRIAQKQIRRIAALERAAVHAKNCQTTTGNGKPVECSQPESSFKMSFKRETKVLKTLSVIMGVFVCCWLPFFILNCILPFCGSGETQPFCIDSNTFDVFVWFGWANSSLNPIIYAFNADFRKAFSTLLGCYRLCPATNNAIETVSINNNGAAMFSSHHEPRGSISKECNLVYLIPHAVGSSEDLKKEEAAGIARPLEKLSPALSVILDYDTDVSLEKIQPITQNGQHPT
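Calcium flux readout: force-coupled, inducible Hek293 Trex D1 line, cells induced overnight at 30 C with tetracycline, dye-loaded 30–90 min at RT. Antagonism scored against EC80 dopamine challenge given 180 s after compound.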
D1 potentiator: potentiators of human D1 dopamine receptor; HEK293 TREx D1 cells, calcium flux, dopamine EC20 potentiation; potentiation, % at 10 µM; P21728; 0.036% of 360,000 active; in the data active means potentiation above about 30%; further: 0% is about no effect
TRHR ag: agonists of human TRH receptor; TRHR cells, calcium flux fluo-8, FDSS agonist mode; P34981; activation, % at 2 µM; 0.18% of 360,000 active; further: 0% is about no effect
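Read-out: compound-evoked intracellular calcium rise in TRHR cells, fluo-8 dye, kinetic FDSS fluorescence at 1 s/cycle following a 10-cycle baseline. Cells cultured overnight before dye loading (30 min–1.5 h, RT).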
TRHR PAM: TRH receptor (human) allosteric enhancement | TRHR cells, fluo-8 calcium fluorescence, EC20 TRH enhancement | enhancement, % at 2 µM | P34981 | 0.66% of 360,000 active; in the data active means enhancement above about 30%; further: 0% is about no effect
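Enhancer read-out: after compound pinning and an initial kinetic agonist-mode read, an EC20 of TRH (10 nM final) was injected and fluo-8 calcium signal (Ex 480/Em 530) followed at 1 s/cycle for 100 cycles in TRHR-expressing cells.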
Epigenetic derep: derepresses silenced GFP reporter in murine cells; murine LDR cells, GFP reporter derepression, 30 h; Potency, µM (doses to about 53.9 µM), without a hit: top-dose GFP activation, hits mostly activators; 0.2% of 280,000 active; AID 1865; active means well fitted activation curve with a large enough effect; further: potency means the concentration at half of the fitted maximal effect; % of control where 0% means no effect; nearly all actives have a fitted effect of over 60% in size
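Murine LDR cells bearing a silenced CMV-driven GFP reporter were exposed to compound for 30 h at 37 C. After PBS washes, GFP-positive cells (20-120 um objects) counted by laser-scanning microplate cytometry.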
D1 ag: activates the human D1 dopamine receptor; P21728; HEK293 T-REx D1 cells, calcium flux, agonist mode; activation, % at 2 µM; 1% of 360,000 active; AID 504660; further: 0% is about no effect
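Agonism was scored from calcium flux recorded over 180 s (1 read/s) after pintool compound addition, following a 10-cycle baseline. Cells were inducible force-coupled HEK293 TREx D1, plated overnight at 30 C and loaded with no-wash calcium dye.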
The depositor's hits bear a star; ? = inconclusive; · = no result shown; ! = not confirmed by another sample; [ ] = dose if it differs, or a comment. Unless noted, no stated cut-off is given here; in the data, active means activation above about 30%; inactive means the rest.

SMILES | D1 antagonist | D1 potentiator | TRHR ag | TRHR PAM | Epigenetic derep | D1 ag
Cc1cccc(NC(=O)Cc2csc(COc3cccc(C)c3)n2)c1 | 1.3 | 0.1 | -0.6 | -15.8 | -2.2% | -0.1
Cc1cc(OCC(=O)Nc2ccncc2)ccc1Cl | -38.5* | -2.8 | 0.3 | -13.8 | · | 19.6
O=C(OCC#CCSc1nnc(-c2cccc3ccccc23)o1)c1ccco1 | 3.4 | 4.9 | -0.8 | 7.8 | 0.9% | 32.2*!
O=C(CC1=NCCNC(c2ccccc2)C1)c1ccccc1O (centres undefined) | -41.0* | -8.7 | -0.9 | -11.5 | -2.2% | 3.5
COc1cc(CNCc2ccccn2)ccc1OCc1ccc(Cl)cc1 | -9.4 | -8.3 | 0.8 | 9.0 | -1.0% | 23.8
CN=C(NC#N)NCCSC[C@H]1N=CN=C1C | · | · | · | · | -0.3%[16.9 µM] | ·
Cc1nc2ccc(NC(=O)c3ccc(Cl)c([N+](=O)[O-])c3)cc2s1 | -2.3 | 1.5 | 0.2 | -9.9 | -1.0% | -0.3
Cc1cc(C(=O)N2CCCC(N3CCN(c4cccc(Cl)c4)CC3)C2)n(C)n1 (centres undefined) | 14.8 | -4.1 | 0.0 | -0.2 | · | 6.1
Cc1ccc(C(=O)N2CCC(C(=O)c3ccc(Cl)cc3)CC2)cc1 | -44.4* | -7.3 | -0.1 | -8.4 | · | 5.6
CC(=O)Nc1ccc(NC(=O)CSc2nnc(NC(=O)Cc3ccc(F)cc3)s2)cc1 | -52.6* | -19.6 | -0.3 | -19.4 | · | 1.4
O=C(NCCCN1CCOCC1)c1cc(-c2ccc(Cl)c(Cl)c2)on1 | -32.8* | -1.4 | 0.9 | -2.3 | · | 24.1
CN(c1cccc(NC(=O)CN(c2ccc(Cl)c(Cl)c2)S(=O)(=O)c2ccccc2)c1)S(C)(=O)=O | -9.9 | 7.2 | 0.0 | 5.2 | 0.0% | 3.7
O=C(Nc1ccc(Cl)cc1)c1cc2c(cc1O)[nH]c1ccccc12 | -37.9* | -10.5 | 3.3 | -7.6 | 0.0% | 19.4
Cc1c(C(=O)NCc2ccco2)oc2ccccc12 | 13.6 | 1.2 | -1.0 | 5.8 | · | 0.6
Cc1cc(NS(=O)(=O)c2ccc(Nc3nc(-c4ccc(C)c(C)c4)cs3)cc2)no1 | -11.5 | -10.6 | -0.7 | 2.0 | 0.0% | 68.0*
COc1ccc(C2=NN(CC(=O)NCCc3ccccc3)C(=O)CC2)cc1 | 5.9 | -4.5 | -1.1 | 5.7 | -0.5% | -0.7
COC(=O)CSc1ncnc2c1cnn2Cc1ccccc1 | 35.6 | -3.0 | -0.5 | -1.6 | 0.0% | 42.1*
COc1ccc(-c2nn(CC(=O)NCc3ccccc3)c3c2cnc2ccc(F)cc23)cc1 | -13.2 | -2.5 | -0.7 | 0.2 | 1.5% | 3.2
CCCCN(CCCC)C(=S)N/N=C/c1c(C)[nH]n(-c2ccccc2)c1=O | -11.3 | -6.0 | -0.7 | 6.3 | 1.1% | 0.7
CC(=O)c1ccc(NC(=O)CO/N=C(\C)c2cccs2)cc1 | -35.6* | -1.3 | -0.1 | -3.0 | 0.0% | 2.5
Cc1cc(NC(=O)c2ccc3c(c2)N(Cc2cccc(Cl)c2)C(=O)c2ccccc2S3=O)ccc1Br (centres undefined) | 5.8 | -3.0 | 0.6 | 2.2 | 0.8% | 5.8
Cc1cc(C(=O)COc2ccccc2Cl)c(C)n1-c1ccc2c(c1)OCO2 | -0.2 | -5.5 | 0.5 | -1.9 | -0.9% | 2.1
CCNC(=O)C(=O)Nc1ccc(OC)c(Cl)c1 | -14.2 | -4.0 | -0.1 | -5.4 | 0.6% | 12.2
COc1ccc(NC(=O)N2CCN(S(=O)(=O)c3ccc4c(ccn4C)c3)CC2)cc1OC | 0.9 | -1.9 | -0.8 | -1.6 | -3.3% | 4.9
COCC(C)n1c(C)cc(C(=O)COC(=O)c2n[nH]c3ccccc23)c1C (centres undefined) | -48.5* | -4.9 | 1.4 | 1.5 | -0.4% | 3.6
SMILES | D1 antagonist | D1 potentiator | TRHR ag | TRHR PAM | Epigenetic derep | D1 ag
CCOC(=O)C1=C(c2ccccc2)N=c2s/c(=C\c3cc(OC)c(OC)c(OC)c3)c(=O)n2C1c1cccs1 (centres undefined) | -1.4 | -4.0 | 0.5 | -4.2 | 8.6% | 240.2*
COc1ccccc1NC(=O)CC1C(=O)NCCN1C(=O)Nc1ccc(Cl)c(Cl)c1 (centres undefined) | -30.4* | -5.2 | 1.0 | -10.8 | -1.1% | 4.0
CCOC(=O)CN1C(=O)C(=O)N(Cc2cccc(C)c2)C1=O | -24.8 | 2.0 | -1.2 | 5.7 | · | 32.8*
COc1ccc(N=C2NC(=O)S/C2=C\c2ccc(N(C)C)cc2)cc1 | -5.5 | 2.0 | 17.1 | -4.7 | ? | 67.4*
Cc1ccccc1CCNC(=O)Cn1ccc2cc(S(=O)(=O)N3CCCC3)ccc21 | 7.8 | -5.7 | -0.3 | 30.1* | · | 2.8
O=C(O)c1nn(-c2cccc(Cl)c2)c(=O)cc1O | -44.5* | -4.2 | 0.5 | 1.8 | -2.0% | 0.5
CCOC(=O)C1(Cc2cccc(Cl)c2)CCCN(C(=O)c2cnn(CC)c2)C1 (centres undefined) | -38.5* | -4.0 | 0.0 | -1.6 | · | 1.4
CC(=O)c1ccc(N2CCN(S(=O)(=O)c3ccc4ccccc4c3)CC2)cc1 | -35.3* | 3.8 | 0.2 | -1.0 | · | 0.5
CCc1cccc(-n2c(=O)c3cccnc3n2CC(=O)Nc2c(C)cc(C)cc2C)c1 | 4.6 | 2.0 | -0.1 | -6.1 | -1.5% | 2.8
O=[N+]([O-])c1cccc(S(=O)(=O)N2CCN(S(=O)(=O)c3ccc4c(c3)OCCO4)CC2)c1 | -4.8 | 5.3 | -0.8 | 0.8 | · | 1.1
COc1cc2[nH]c(=O)n(CCC(=O)NCCCN3CCN(c4ccccc4F)CC3)c(=O)c2cc1OC | -42.4* | -8.8 | -0.2 | -3.0 | -1.3% | 2.1
CCc1ccccc1NC(=O)CN1C(=O)C2CCCN2c2ccc(S(=O)(=O)N(CC)CC)cc21 (centres undefined) | 8.2 | -2.6 | 0.3 | -3.1 | 5.0% | 5.3
Cc1ccc(S(=O)(=O)NC2(C(F)(F)F)C(=O)Nc3c2c(=O)n(C)c(=O)n3C)cc1 (centres undefined) | -15.5 | 0.1 | 0.2 | -2.7 | 7.0% | 2.6
CCC1(CC)NC(=O)N(CC(=O)OCC(=O)Nc2ncc(Cl)cc2Cl)C1=O | -64.3* | -15.7 | -0.3 | 8.9 | · | 0.6
CCOc1ccc(NC(=O)CSc2nnc(-c3ccc(C)cc3)c(-c3ccc(C)cc3)n2)cc1 | 2.5 | -0.9 | -0.3 | -3.0 | 0.4% | -3.7
COc1ccc(N2CCN(C(=O)CSc3nc(-c4ccccc4)no3)CC2)cc1 | -1.2 | -1.6 | -0.3 | 2.2 | 3.6% | 1.2
Cc1cc2c(c(=O)o1)C(Cc1ccccc1)C(C#N)=C(N)O2 (centres undefined) | -55.7* | -6.2 | 0.4 | 2.9 | -0.9% | 0.5
CC(C)OCCCNC(=O)C(NS(=O)(=O)c1ccc2c(c1)c(=O)n(C)c(=O)n2C)c1ccccc1 (centres undefined) | -43.9* | -1.1 | -1.1 | 19.2 | 0.0% | -0.4
CC(C)C(=O)NC(c1cccc([N+](=O)[O-])c1)c1ccc2cccnc2c1O (centres undefined) | 1.5 | -4.5 | -0.4 | 2.1 | · | -3.4
CCN(CC)S(=O)(=O)c1ccc(N2CCN(S(=O)(=O)c3ccccc3)CC2)nc1 | 3.5 | -4.9 | 0.6 | -2.5 | · | 1.5
Cc1nn(-c2ccccc2)c(C)c1/C=C/C(=O)OCC(=O)Nc1ccc(S(N)(=O)=O)cc1 | -32.3* | · | 0.4 | 4.4 | · | 8.1
Brc1ccc(NC2=Nc3ccccc3CC2)cc1 | -30.0* | -5.6 | 2.9 | -1.1 | 0.0% | 1.9

Assay outcomes: PubChem, National Center for Advancing Translational Sciences (NCATS)
